PubChem BioAssay (NCATS)
Results filed as inconclusive are left out. The source made the active and inactive calls. Calls follow the shape of the dose curve; as a rule, active = well fitted inhibition curve with a large enough effect; inconclusive = small, poorly fitted or top-dose-only effect; inactive = flat fitted curve, though single readings scatter.

assay: qHTS profiling for inhibitors of Plasmodium falciparum proliferation (AID 504749); also: nearly all actives have a fitted effect of over 60% in size;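 as to activity, negative = inhibition: 0% = DMSO vehicle and full inhibition = artemisinin control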; details: P. falciparum in erythrocytes, SYBR Green DNA, 72 h; at 12.8 µM (top of the series); parasite line A
Text: NIH National Institute of Allergy and Infectious Diseases [NIAID] NIH Chemical Genomics Center [NCGC] MLPCN Grant: None Assay Provider: Xinzhuan Su, NIAID NCGC Assay Overview: Plasmodium falciparum is a virulent malarial parasite that kills 1-2 million people worldwide each year. Transmitted by mosquitoes, the sporozoite form of the parasite enters the blood stream to infect hepatocytes, where they become merozoites that infect red blood cells (erythrocytes). Within erythrocytes, merozoites begin a […] cycle of growth and division, after which the parasite is released to infect new red blood cells. Gametocytes, which form within erythrocytes as well, circulate in the bloodstream and are ingested by the mosquito, thereby completing the life cycle. To profile malarial isolates for differential chemical responses and to identify inhibitors of malarial growth, an assay that measures P. falciparum growth and replication within erythrocytes was employed. This assay uses a DNA binding fluorescent dye (SYBR Green) to detect parasite DNA following cell lysis. Because mature erythrocytes lack DNA, only Plasmodium-derived DNA is detected.
NCGC Assay Protocol Summary: The SYBR Green viability assay was adapted from a method described previously (Plouffe et al., 2008). For screening 3 ul culture medium was dispensed into 1536 well black clear bottom plates (Aurora Biotechnologies) using a Multidrop Combi (Thermo Fisher Scientific Inc.), 23 nL compounds in DMSO were added by a pin tool (Kalypsys), and 5 ul of erythrocytes infected with P. falciparum (0.3% parasitemia, 2.5% hematocrit final concentration) were added. The plates were incubated at 37 C in a humidified incubator in 5% CO2 for 72 h, and 2 ul lysis buffer (20 mM Tris HCl, 10 mM EDTA, 0.16% saponin, 1.6% triton X, 10X SYBR Green I supplied as 10,000X […] by Invitrogen) was added to each well. The plates were mixed for 25 sec with gentle shaking and incubated overnight at room temperature in the dark. The following morning, fluorescence intensity at 485(14) nm excitation and 535(25) nm emission wavelengths was measured on an EnVision (Perkin Elmer) plate reader. Plate reads were normalized relative to the control inhibitor (0.29 uM artemisinin) and vehicle (DMSO) wells present on each plate and then corrected by an algorithm using vehicle-only control plates at the beginning and end of the compound plate stack.
Potency is read from the fitted curve at half-maximal effect.

SMILES	activity, negative = inhibition
COc1ccc([C@@H]2CNC(=O)C2)cc1OC1CCCC1	9.55% (inactive)
Nc1nc2c(c(=O)[nH]1)N(C=O)[C@H](CNc1ccc(C(=O)N[C@@H](CCC(=O)O)C(=O)O)cc1)CN2	9.3% (inactive)

same assay, conditions: P. falciparum in erythrocytes, SYBR Green DNA, 72 h; at 12.8 µM (top of the series); parasite line B

SMILES	activity, negative = inhibition
COc1ccc([C@@H]2CNC(=O)C2)cc1OC1CCCC1	-3.14% (inactive)
Nc1nc2c(c(=O)[nH]1)N(C=O)[C@H](CNc1ccc(C(=O)N[C@@H](CCC(=O)O)C(=O)O)cc1)CN2	7.79% (inactive)

same assay, conditions: P. falciparum in erythrocytes, SYBR Green DNA, 72 h; at 28.7 µM (top of the series); parasite line A

SMILES	activity, negative = inhibition
OCC(O)C(O)C(O)CO (centres undefined)	4.99% (inactive)
COc1ccc2c(c1OC)C(=O)OC2[C@H]1c2c(cc3c(c2OC)OCO3)CCN1C (some centres undefined)	5.64% (inactive)

same assay, conditions: P. falciparum in erythrocytes, SYBR Green DNA, 72 h; at 28.7 µM (top of the series); parasite line B

SMILES	activity, negative = inhibition
OCC(O)C(O)C(O)CO (centres undefined)	7.38% (inactive)
COc1ccc2c(c1OC)C(=O)OC2[C@H]1c2c(cc3c(c2OC)OCO3)CCN1C (some centres undefined)	5.33% (inactive)

same assay, conditions: P. falciparum in erythrocytes, SYBR Green DNA, 72 h; parasite line A

SMILES	Potency
CCCCCCCCCCCC(CC1OC(=O)C1CCCCCC)OC(=O)C(CC(C)C)NC=O (centres undefined)	355 nM (active)
COc1cccc2c1C(=O)c1c(O)c3c(c(O)c1C2=O)C[C@@](O)(C(=O)CO)C[C@@H]3O[C@H]1C[C@H](N)[C@H](OC2CCCCO2)[C@H](C)O1 (some centres undefined)	3160 nM (active)
CCC(C(=O)O)C1CCC(C)C(C(C)C(O)C(C)C(=O)C(CC)C2OC3(C=CC(O)[C@@]4(CC[C@](C)(C5CC[C@@](O)(CC)C(C)O5)O4)O3)C(C)CC2C)O1 (some centres undefined)	1000 nM (active)

same assay, conditions: P. falciparum in erythrocytes, SYBR Green DNA, 72 h; parasite line B

SMILES	Potency
CCCCCCCCCCCC(CC1OC(=O)C1CCCCCC)OC(=O)C(CC(C)C)NC=O (centres undefined)	708 nM (active)
COc1cccc2c1C(=O)c1c(O)c3c(c(O)c1C2=O)C[C@@](O)(C(=O)CO)C[C@@H]3O[C@H]1C[C@H](N)[C@H](OC2CCCCO2)[C@H](C)O1 (some centres undefined)	4470 nM (active)
CCC(C(=O)O)C1CCC(C)C(C(C)C(O)C(C)C(=O)C(CC)C2OC3(C=CC(O)[C@@]4(CC[C@](C)(C5CC[C@@](O)(CC)C(C)O5)O4)O3)C(C)CC2C)O1 (some centres undefined)	1120 nM (active)
